Screening data from PubChem.
Shown are actives, neighbours in structure and some others; about 4.8% of the full set was active somewhere.
SMARCA2 activ: activators of SMARCA2 function; MG213 cells, MMTV-luciferase reporter, dexamethasone, overnight; activation, % at 9.1 µM; hit rate 1% among 370,000; AID 652017; in the data active = activation above about 7.8%;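 note: 0% = vehicle wells and 100% = reference activator wells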
hgDAF12 agonist: activates the H. glycines DAF-12 receptor ligand-binding domain; activation, % at 6.8 µM; AID 687014; hit rate 1.8% among 370,000; HEK293 GAL4-hgDAF12 UAS-luciferase reporter, agonist luminescence; normalized to butyrate control;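 active = activation above a cutoff set at the mean of all screened compounds plus 3 SD, cut at about 10% in these data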;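 note: 0% = DMSO wells and 100% = sodium butyrate wells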
DAX1 inh-1: DAX1 (NR0B1) inhibition, primary screen; HEK293T StAR-luciferase reporter, SF-1/DAX-1 repression relief; inhibition, % at 6.8 µM; hit rate 1.1% among 370,000;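 active = inhibition above the mean over all tested compounds plus 3 SD, cut at about 3.6% in these data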;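 note: 0% = DAX-1 cells with DMSO and 100% = cells lacking DAX-1 with DMSO; higher inhibition means more luminescence from relief of DAX-1 repression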
DAX1 inh-2: inhibits human nuclear receptor DAX1; P51843; HEK293 Gal4-DAX1 luciferase reporter, luminescence; inhibition, % at 6.75 µM; hit rate 0.99% among 340,000;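 active = inhibition above the mean over all tested compounds plus 3 SD, cut at about 4.2% in these data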;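 note: 0% = DAX1-transfected cells with DMSO and 100% = empty-vector control cells with DMSO; inhibition shows as a rise in luminescence from relieved DAX1 repression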
Target sequence (P51843 207-470 limits assumed): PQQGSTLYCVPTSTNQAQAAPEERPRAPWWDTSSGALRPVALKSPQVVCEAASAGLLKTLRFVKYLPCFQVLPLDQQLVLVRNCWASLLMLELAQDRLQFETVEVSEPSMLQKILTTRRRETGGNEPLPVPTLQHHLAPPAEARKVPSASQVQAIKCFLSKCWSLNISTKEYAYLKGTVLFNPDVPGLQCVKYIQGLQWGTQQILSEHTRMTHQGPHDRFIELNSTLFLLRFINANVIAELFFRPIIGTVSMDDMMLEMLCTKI
hcDAF-12 act: H. contortus DAF-12 activation, primary screen. AID 652067. hit rate 1.4% among 370,000. activation, % at 6.8 µM. HEK293 hcDAF-12 lit1-tk-luc reporter, luminescence; 0% DMSO, 100% Δ7-dafachronic acid;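 active = activation above the mean of all tested compounds plus 3 SD, cut at about 5.5% in these data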;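 note: 100% = response to 3 µM Δ7-dafachronic acid high control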
ssDAF12 agonist: activators of S. stercoralis DAF-12 nuclear receptor. AID 652126. hit rate 1% among 370,000. activation, % at 6.8 µM. HEK293 ssDAF-12/GRIP1 lit1-tk-luc reporter, luminescence; % of 3 µM dafachronic acid response;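 active = activation above the mean over all tested compounds plus 3 SD, cut at about 0.9% in these data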;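 note: 0% = DMSO-only wells and 100% = 3 µM delta7-dafachronic acid wells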
Numbers without * were called inactive.

For OC(Cc1cccc(Br)c1)c1ncc(-c2ccccc2C(F)(F)F)[nH]1 (stereo not drawn) the results were SMARCA2 activ -2, hgDAF12 agonist 2, DAX1 inh-1 0, hcDAF-12 act -2 and ssDAF12 agonist -1.
CCc1ccc(Nc2nnc(SCC(=O)NCCN3C(=O)CSC3=O)s2)cc1 was read as SMARCA2 activ 4, hgDAF12 agonist 12*, DAX1 inh-1 1, DAX1 inh-2 -1, hcDAF-12 act 2 and ssDAF12 agonist 0.
Screening CC(NC(=O)Cn1cccc1)c1ccccc1 (stereo not drawn) returned SMARCA2 activ 2, hgDAF12 agonist -1, DAX1 inh-1 4.0*, DAX1 inh-2 1, hcDAF-12 act 0 and ssDAF12 agonist -1.
Screening Cc1ccc(-n2ncc3c(SCC(N)=O)ncnc32)cc1C returned SMARCA2 activ 2, hgDAF12 agonist 8, DAX1 inh-1 2, DAX1 inh-2 4.3*, hcDAF-12 act 5 and ssDAF12 agonist 0.
For COc1cc(C(C)=O)ccc1O the results were SMARCA2 activ -4, hgDAF12 agonist -1, DAX1 inh-1 1, DAX1 inh-2 -1, hcDAF-12 act -1 and ssDAF12 agonist -2.
`COc1ccc(Nc2nccc3c2nnn3C)cc1` gave SMARCA2 activ 7, hgDAF12 agonist 7, DAX1 inh-1 4.2*, DAX1 inh-2 3, hcDAF-12 act 4 and ssDAF12 agonist 0.
Screening CNC(=O)c1cccc(NC(=O)c2ccccc2OCc2ccccc2)c1 returned SMARCA2 activ -3, hgDAF12 agonist 0, DAX1 inh-1 -1, DAX1 inh-2 -1, hcDAF-12 act -3 and ssDAF12 agonist -2.
N/C(=N\NC(=O)c1ccccc1)c1cc2ccccc2oc1=O was read as SMARCA2 activ 3, hgDAF12 agonist 12*, DAX1 inh-1 2, DAX1 inh-2 0, hcDAF-12 act 0 and ssDAF12 agonist 0.
Screening CC(C)NS(=O)(=O)c1ccc(NC(=O)C(C)OC(=O)CCCOc2ccccc2)cc1 (stereo not drawn) returned SMARCA2 activ -3, hgDAF12 agonist 0, DAX1 inh-1 -1, DAX1 inh-2 -1, hcDAF-12 act 0 and ssDAF12 agonist -1.
For O=C(CCN1C(=O)S/C(=C\C=C\c2ccccc2)C1=O)Nc1ccc(O)cc1 the results were SMARCA2 activ 2, hgDAF12 agonist 12*, DAX1 inh-1 0, DAX1 inh-2 2, hcDAF-12 act 0 and ssDAF12 agonist 0.
Screening CCN1CCN(CCCN(Cc2ccco2)C(=S)Nc2ccc(Cl)c(C)c2)CC1 returned SMARCA2 activ 0, hgDAF12 agonist -4, DAX1 inh-1 1, DAX1 inh-2 -1, hcDAF-12 act -1 and ssDAF12 agonist -1.
Screening COc1ccccc1/C=C/C=N/n1c(-c2ccccn2)n[nH]c1=S returned SMARCA2 activ 7, hgDAF12 agonist 5, DAX1 inh-1 1, DAX1 inh-2 1, hcDAF-12 act 5.6* and ssDAF12 agonist -1.
Screening CCN(CC)CCOc1c(Br)ccc2c1sc1nc3n(c(=O)c12)CCC3 returned SMARCA2 activ 5, hgDAF12 agonist 6, DAX1 inh-1 0, DAX1 inh-2 3, hcDAF-12 act 1 and ssDAF12 agonist 0.
For CCn1c(=O)c(C(=O)NNS(=O)(=O)c2ccc(Br)cc2)c(O)c2ccccc21 the results were SMARCA2 activ -2, hgDAF12 agonist 3, DAX1 inh-1 1, DAX1 inh-2 8.6*, hcDAF-12 act 1 and ssDAF12 agonist 0.
`O=C(N/N=C/c1ccncc1)c1ccc2c(c1)OCO2` gave SMARCA2 activ 6, hgDAF12 agonist 11*, DAX1 inh-1 1, DAX1 inh-2 0, hcDAF-12 act 0 and ssDAF12 agonist -1.
NS(=O)(=O)c1ccc(NC(=O)Nc2ccc(Cl)cc2)cc1 was read as SMARCA2 activ 2, hgDAF12 agonist 12*, DAX1 inh-1 -1, DAX1 inh-2 0, hcDAF-12 act 1 and ssDAF12 agonist -2.
Screening CSc1ccc(S(=O)(=O)NCC(=O)OCC(=O)NCc2cccs2)cc1[N+](=O)[O-] returned SMARCA2 activ -1, hgDAF12 agonist 0, DAX1 inh-1 0, DAX1 inh-2 0, hcDAF-12 act -2 and ssDAF12 agonist -1.
